Test results from PubChem BioAssay (NCI).
About 83,000 compounds went through this panel and 20% of them were active in at least one assay; those are over-represented in the sample as a whole.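 Activity criterion: percent growth below 10, measured after cells in 96-well plates were exposed to a single compound concentration for 48 hours.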 Calls of active or inactive are those of the source.

Columns and labels:
Assay in all cases: NCI-60 one-dose screen, 48 h (100 = growth as untreated, 0 = no growth, -100 = all killed)
Conditions in all cases: 10 µM unless noted
[1] = tested on: DU-145 prostate
[2] = tested on: K-562 leukemia
[3] = tested on: MALME-3M melanoma
[4] = tested on: MDA-MB-231 breast
[5] = tested on: RXF 393 renal
[6] = tested on: SF-268 CNS
[7] = tested on: SF-295 CNS
[8] = tested on: SF-539 CNS
[9] = tested on: UACC-257 melanoma
[10] = tested on: M14 melanoma
[11] = tested on: HCT-15 colon
[12] = tested on: HT29 colon
[13] = tested on: SNB-75 CNS
[14] = tested on: SNB-19 CNS
[15] = tested on: U251 CNS
[16] = tested on: SK-MEL-5 melanoma
[17] = tested on: UACC-62 melanoma
[18] = tested on: LOX IMVI melanoma
[19] = tested on: SK-MEL-28 melanoma
[20] = tested on: PC-3 prostate

Measured: growth

CCS(=O)(=O)Nc1ccc(C(=O)CC2(O)C(=O)Nc3ccccc32)cc1 (stereo unspecified)
inactive: [1] 109% | [2] 93.5% | [3] 90.1% | [4] 99.6% | [5] 115% | [6] 97.3% | [7] 102% | [8] 96.1% | [9] 103% | [10] 105% | [11] 100% | [12] 113% | [13] 69.2% | [14] 101% | [15] 105% | [16] 99.8% | [17] 96.9% | [18] 94.6% | [19] 109%

CC1=C(C)C(=O)C(Nc2cccc(C(F)(F)F)c2)=C(Br)C1=O
active: [2] -17.9% | [18] 6.64%
inactive: [1] 105% | [3] 101% | [4] 69.2% | [5] 105% | [6] 97.7% | [7] 106% | [8] 96% | [9] 88.1% | [10] 99% | [11] 82.7% | [12] 106% | [13] 62.2% | [14] 91.1% | [15] 87.4% | [20] 71% | [16] 81.3% | [17] 80.8% | [19] 105%

Cc1ccc(C(=O)CSc2nc3ccccc3c(=O)n2C)cc1
inactive: [1] 95.3% | [2] 68.8% | [3] 107% | [4] 80% | [5] 101% | [6] 94.5% | [7] 88.6% | [8] 93.4% | [9] 93.2% | [10] 94.3% | [11] 94.5% | [12] 111% | [13] 75.5% | [14] 94.9% | [15] 94.6% | [16] 81.4% | [17] 70.3% | [18] 93% | [19] 101%

COCCOc1ccc2ncc(C#Cc3cncc(C(=O)Nc4ccc(CN5CCN(C)CC5)c(C(F)(F)F)c4)c3)n2n1
inactive: [7] 31% | [9] 28.1% | [12] 15.6% | [14] 18.1% | [15] 37.9% | [16] 67.4% | [17] 31.5%
active: [1] 7.72% | [2] -18% | [3] -72.3% | [4] -28.5% | [5] -91.2% | [6] -19.6% | [8] 8.57% | [10] -90.5% | [11] 0.122% | [13] 4.29% | [18] -88.9% | [19] -49.4%

Cc1[nH]c(C(=O)Nc2ccccc2OCc2cccc(C(=O)NCCN)c2)cc1Cl
inactive: [1] 36.5% | [3] 83.3% | [4] 96% | [5] 96.3% | [6] 88.3% | [7] 101% | [8] 97.2% | [9] 99.4% | [10] 85.5% | [11] 106% | [12] 69.4% | [13] 74.4% | [14] 85.8% | [15] 53.3% | [20] 96.5% | [16] 99.3% | [17] 68.4% | [18] 35.6% | [19] 37.6%
active: [2] 2.16%

O=C(CSc1nnc(-c2ccc(Cl)cc2)n1-c1ccccc1)Nc1ccccc1Cl
inactive: [1] 68.4% | [2] 67.1% | [3] 79.2% | [4] 44.8% | [5] 74% | [6] 81.5% | [7] 31.5% | [8] 52.1% | [9] 95.1% | [10] 78.2% | [11] 76.8% | [12] 67.5% | [13] 65.8% | [14] 82.4% | [15] 61.6% | [20] 77.8% | [16] 95.4% | [17] 95.7% | [18] 15% | [19] 99.2%

O=C1Nc2ccccc2/C1=C/c1ccc(OCC(=O)c2ccccc2)cc1
inactive: [1] 99.5% | [2] 88.9% | [3] 98.4% | [4] 96.2% | [5] 101% | [6] 96.4% | [7] 107% | [8] 90.6% | [9] 105% | [10] 95.7% | [11] 96.8% | [12] 117% | [13] 73.8% | [14] 94.6% | [15] 100% | [20] 82.9% | [16] 97.7% | [17] 87.1% | [18] 94.5% | [19] 100%

CC(=O)C1=C(C)NC(NNc2ccccc2)=NC1c1ccc([N+](=O)[O-])cc1 (stereo unspecified)
inactive: [1] 99.4% | [2] 49% | [3] 116% | [4] 88.1% | [5] 102% | [6] 80.7% | [7] 87.4% | [8] 99.9% | [9] 104% | [10] 101% | [11] 67.9% | [12] 96.5% | [13] 102% | [14] 87.8% | [15] 93.1% | [16] 98.7% | [17] 52.8% | [18] 77.1% | [19] 102%

O=S(=O)(Oc1ccc(-c2cn3ccoc3n2)cc1)c1cccc(C(F)(F)F)c1
inactive: [1] 101% | [2] 101% | [3] 98.6% | [4] 102% | [5] 98.2% | [6] 102% | [7] 90.4% | [8] 94.3% | [9] 101% | [10] 105% | [11] 95.6% | [12] 103% | [13] 96.3% | [14] 95.2% | [15] 101% | [20] 95.2% | [16] 96.1% | [17] 86.5% | [18] 94.7% | [19] 106%

O=C(COc1ccc(/C=C2\C(=O)Nc3cc(Cl)ccc32)cc1)Nc1ccc(Cl)cc1
inactive: [1] 85.9% | [2] 32.8% | [3] 98.7% | [4] 82.8% | [5] 76.4% | [6] 72.6% | [7] 66% | [8] 66.8% | [9] 78.4% | [10] 22.1% | [11] 42.5% | [12] 74.6% | [13] 78.9% | [14] 82.1% | [15] 85.2% | [16] 72.8% | [17] 24.6% | [18] 44.8% | [19] 78.7%

CN1CCN(c2ccc(Nc3nc(NCCNS(=O)(=O)c4ccccc4)c4sccc4n3)cc2)CC1
inactive: [1] 106% | [2] 84% | [3] 104% | [4] 102% | [5] 87.3% | [6] 79.6% | [7] 105% | [8] 95.4% | [9] 114% | [10] 106% | [11] 95.2% | [12] 99.6% | [13] 81.5% | [14] 98.9% | [15] 103% | [16] 97.4% | [17] 96.4% | [18] 108% | [19] 104%

CCOP(=O)(OCC)OC[C@]12CC[C@@H](C)[C@H](C)C1C1=CC[C@@H]3[C@@]4(C)CCCNC(C)(C)[C@@H]4CC[C@@]3(C)[C@]1(C)CC2 (stereo partly specified)
inactive: [3] 20% | [4] 39% | [5] 16.6% | [6] 37.4% | [7] 18.6% | [8] 60.2% | [9] 13.4% | [13] 66.8% | [14] 17% | [20] 10.9%
active: [1] 1.04% | [2] -59.7% | [10] -65.7% | [11] -8.25% | [12] -30.6% | [15] -59.1% | [16] -8.29% | [17] -12.6% | [18] -86.3% | [19] -2.47%

C#CCOc1ccccc1/C=N/Nc1nc(-c2ccc(Cl)cc2)cs1
inactive: [1] 104% | [2] 86.2% | [3] 97.2% | [4] 86.4% | [5] 102% | [6] 98.9% | [7] 109% | [8] 89.5% | [9] 102% | [10] 94% | [11] 104% | [12] 106% | [13] 92.5% | [14] 97.9% | [15] 99.2% | [16] 98.3% | [17] 85.7% | [18] 95.1% | [19] 98.1%

O=C(NNc1nc2cc(F)cc(F)c2n2cccc12)c1cccnn1
active: [7] 9.98% | [8] 3.8% | [9] 3.33% | [10] 7.06% | [16] -31.3% | [17] 9.53% | [18] 6.98%
inactive: [1] 20.8% | [2] 12.8% | [3] 21.4% | [4] 30.2% | [5] 22.3% | [6] 12% | [11] 27.9% | [12] 30.2% | [13] 24.5% | [14] 21.6% | [15] 15.3% | [19] 23.9%

Clc1ccc2[nH]cc(-c3nn4cc(-c5ccncc5)nc4s3)c2c1
inactive: [1] 53.1% | [2] 49% | [3] 26.9% | [4] 50.8% | [5] 79% | [6] 39.1% | [7] 71% | [8] 25.8% | [9] 90.7% | [10] 67.7% | [11] 57.6% | [12] 72.8% | [13] 72.4% | [14] 24.4% | [15] 52.5% | [16] 38.3% | [17] 25.8% | [18] 49.9% | [19] 53.8%
